Reference: PubChem BioAssay (NCATS)
“And” between values parts separate entries of the source, which are not always exact repeats. Identical values can stand only once. Results filed as inconclusive are left out. Unmarked numbers belong to inactive results. The source made the active and inactive calls. The call rests on the fitted dose curve; in most records, active means well fitted curve in the direction sought with a large enough effect; inconclusive means small, poorly fitted or top-dose-only effect, or another doubt; inactive means no such curve, though single readings can be large; an effect the other way counts as inactive or inconclusive.

test: qHTS of pediatric cancer cell lines to identify multiple opportunities for drug repurposing: Confirmatory screen for NB1643 cells (AID 1347109); details: NB1643 neuroblastoma cell viability; series mostly up to 45.9 µM; activity change, negative = cytotoxic: at the top concentration; further: nearly all actives have a fitted effect of over 45% in size;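 on activity change, negative = cytotoxic: plate controls were DMSO for no effect and bortezomib for full effect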
In short: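 Cells (500-1,000/well) in growth media were settled 5 h at 37 degrees C, then given compounds for 48 h. Viability was read as CellTiter-Glo luminescence. Primary runs used MIPE at 11 points (0.78 nM-46 µM) and NPC at 8 points (0.59 nM-46 µM); follow-ups used 11 points.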
Potency means the concentration at half of the fitted maximal effect.

Row | Structure (SMILES) | Potency | activity change, negative = cytotoxic [%]
1 | CC[C@]1(O)C[C@@H]2CN(CCc3c([nH]c4ccccc34)[C@@](C(=O)OC)(c3cc4c(cc3OC)N(C)[C@H]3[C@@](O)(C(=O)OC)[C@H](OC(C)=O)[C@]5(CC)C=CCN6CC[C@]43[C@@H]65)C2)C1 | 1310 nM (active) | –
2 | O=C(Nc1cccc(Br)c1)c1cccc(S(=O)(=O)N2CCCCCC2)c1 | – | -21.8
3 | CN(C)C1CCN(C(=O)c2ccc(NC(=O)Nc3nc(N4CCOCC4)nc(N4CCOCC4)n3)cc2)CC1 | 928 nM (active) | –
4 | COc1cc2ncnc(Nc3ccc(F)c(Cl)c3)c2cc1OCCCN1CCOCC1 | 38000 nM (active) | –
5 | Cc1nnc(C(C)C)n1C1C[C@H]2CC[C@@H](C1)N2CC[C@H](NC(=O)C1CCC(F)(F)CC1)c1ccccc1 (stereo partly specified) | 7370 nM (active) | –
6 | NS(=O)(=O)c1cccc2c1C(=O)c1cccc(O)c1C2=O | 2930 nM (active) | –
7 | CC1(C)CCC[C@@]2(C)[C@@H]1CC[C@@]1(C)OC(=O)C[C@H]21 | – | -1.93
8 | NC1=N[C@@]2(c3cc(NC(=O)c4ccc(F)cn4)ccc3F)COC[C@@H]2CS1 | – | 0.102
9 | CC=C(C)C(=O)O[C@H]1C(C)=C[C@]23C(=O)[C@@H](C=C(CO)[C@@H](O)[C@]12O)[C@H]1[C@@H](C[C@H]3C)C1(C)C | – | 3.23
10 | CN[C@@H](C)C(=O)N[C@H]1CN(C(=O)CC(C)C)CC[C@H]2CC[C@@H](C(=O)NC(c3ccccc3)c3ccccc3)N2C1=O | – | -5.58
11 | CO[C@H]1C[C@@H]2CC[C@@H](C)[C@@](O)(O2)C(=O)C(=O)N2CCCC[C@@H]2C(=O)O[C@H]([C@H](C)C[C@@H]2CC[C@H](OP(C)(C)=O)[C@H](OC)C2)CC(=O)[C@H](C)C=C(C)[C@@H](O)[C@@H](OC)C(=O)[C@H](C)C[C@H](C)C=CC=CC=C1C | – | -29.6

test: qHTS of pediatric cancer cell lines to identify multiple opportunities for drug repurposing: Confirmatory screen for A673 cells (AID 1347110); details: A673 Ewing sarcoma cell viability; series mostly up to 45.9 µM; activity change, negative = cytotoxicity: at the top concentration;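 further: cells exposed to compound for 48 h before the viability read; nearly all actives have a fitted effect of over 65% in size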;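 on activity change, negative = cytotoxicity: plate controls were DMSO neutral control for no effect and bortezomib positive control for full effect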
In short: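 Concentration-response curves came straight from titrations: 11 points (0.78 nM to 46 µM) for MIPE and several concentrations (0.59 nM to 46 µM) for NPC in primary, 11 points in follow-up. Readout: ATP luminescence at 48 h.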

Row | Structure (SMILES) | Potency | activity change, negative = cytotoxicity [%]
12 | CNC1CCC(N(Cc2cccc(-c3ccncc3)c2)C(=O)c2sc3c(F)ccc(F)c3c2Cl)CC1 (stereo unspecified) | 20.8 µM (active) | –
13 | CCOc1ccc(Nc2nc(-c3c(C)nc4ccccn34)cs2)cc1 | 0.131 µM (active) | –
14 | CC[C@]1(O)C[C@@H]2CN(CCc3c([nH]c4ccccc34)[C@@](C(=O)OC)(c3cc4c(cc3OC)N(C)[C@H]3[C@@](O)(C(=O)OC)[C@H](OC(C)=O)[C@]5(CC)C=CCN6CC[C@]43[C@@H]65)C2)C1 | 32.9 nM (active) and 36.9 nM (active) | –
15 | O=C(O)c1ccc(-c2cc3cccnc3c(-c3ccc4nonc4c3)n2)cc1 | 0.928 µM (active) | –
16 | O=C(Nc1cccc(Br)c1)c1cccc(S(=O)(=O)N2CCCCCC2)c1 | – | -19.5
17 | CN(C)C1CCN(C(=O)c2ccc(NC(=O)Nc3nc(N4CCOCC4)nc(N4CCOCC4)n3)cc2)CC1 | 0.0737 µM (active) | –
18 | CC(=O)Nc1ccc([C@H](C)C(=O)Nc2ncc(C(C)C)s2)cc1 | 2.61 µM (active) | –
19 | CC(C)n1nc(-c2ccc3oc(N)nc3c2)c2c(N)ncnc21 | 0.147 µM (active) | –
20 | Cc1nnc(C(C)C)n1C1C[C@H]2CC[C@@H](C1)N2CC[C@H](NC(=O)C1CCC(F)(F)CC1)c1ccccc1 (stereo partly specified) | – | -14.7
21 | CO[C@H]1C[C@@H]2CC[C@@H](C)[C@@](O)(O2)C(=O)C(=O)N2CCCC[C@@H]2C(=O)O[C@H]([C@H](C)C[C@@H]2CC[C@H](OCCO)[C@H](OC)C2)CC(=O)[C@H](C)C=C(C)[C@@H](O)[C@@H](OC)C(=O)[C@H](C)C[C@H](C)C=CC=CC=C1C | – | -25.7
22 | NS(=O)(=O)c1cccc2c1C(=O)c1cccc(O)c1C2=O | 2.33 µM (active) | –
23 | CO[C@H]1C=CC=C(C)C(=O)NC2=CC(=O)C(NCCN(C)C)=C(C[C@@H](C)C[C@H](OC)[C@@H](O)[C@@H](C)C=C(C)[C@@H]1OC(N)=O)C2=O | 16.5 µM (active) | –
24 | CC1(C)CCC[C@@]2(C)[C@@H]1CC[C@@]1(C)OC(=O)C[C@H]21 | – | -9.82
25 | NC1=N[C@@]2(c3cc(NC(=O)c4ccc(F)cn4)ccc3F)COC[C@@H]2CS1 | – | 3.72
26 | OC[C@H]1O[C@@H](n2cnc3c2NC=NC[C@@H]3O)C[C@H]1O | 1.04 µM (active) | –

test: qHTS of pediatric cancer cell lines to identify multiple opportunities for drug repurposing: Confirmatory screen for SK-N-MC cells (AID 1347111); details: SK-N-MC cell viability; series mostly up to 45.9 µM; activity change, negative = cytotoxic: at the top concentration;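 further: cells exposed to compound for 48 h before the readout; nearly all actives have a fitted effect of over 70% in size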
In short: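 Metabolically active cells were quantified by ATP-dependent luminescence (CellTiter-Glo, 15 min at room temperature) following 48 h treatment. Cells had been plated at 500-1,000 per well and settled for 5 h beforehand.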

Row | Structure (SMILES) | Potency
27 | CNC1CCC(N(Cc2cccc(-c3ccncc3)c2)C(=O)c2sc3c(F)ccc(F)c3c2Cl)CC1 (stereo unspecified) | 11.7 µM (active)
28 | CCOc1ccc(Nc2nc(-c3c(C)nc4ccccn34)cs2)cc1 | 0.0928 µM (active)
29 | CC[C@]1(O)C[C@@H]2CN(CCc3c([nH]c4ccccc34)[C@@](C(=O)OC)(c3cc4c(cc3OC)N(C)[C@H]3[C@@](O)(C(=O)OC)[C@H](OC(C)=O)[C@]5(CC)C=CCN6CC[C@]43[C@@H]65)C2)C1 | 657 nM (active) and 737 nM (active)
30 | O=C(O)c1ccc(-c2cc3cccnc3c(-c3ccc4nonc4c3)n2)cc1 | 2.33 µM (active)
31 | CN(C)C1CCN(C(=O)c2ccc(NC(=O)Nc3nc(N4CCOCC4)nc(N4CCOCC4)n3)cc2)CC1 | 0.208 µM (active)
32 | CC(=O)Nc1ccc([C@H](C)C(=O)Nc2ncc(C(C)C)s2)cc1 | 8.27 µM (active)
33 | CC(C)n1nc(-c2ccc3oc(N)nc3c2)c2c(N)ncnc21 | 0.0737 µM (active)
34 | COc1cc2ncnc(Nc3ccc(F)c(Cl)c3)c2cc1OCCCN1CCOCC1 | 33.9 µM (active)
35 | Cc1nnc(C(C)C)n1C1C[C@H]2CC[C@@H](C1)N2CC[C@H](NC(=O)C1CCC(F)(F)CC1)c1ccccc1 (stereo partly specified) | 7.37 µM (active)
36 | NS(=O)(=O)c1cccc2c1C(=O)c1cccc(O)c1C2=O | 2.93 µM (active)
37 | CO[C@H]1C=CC=C(C)C(=O)NC2=CC(=O)C(NCCN(C)C)=C(C[C@@H](C)C[C@H](OC)[C@@H](O)[C@@H](C)C=C(C)[C@@H]1OC(N)=O)C2=O | 0.827 µM (active)
38 | CC1(C)CCC[C@@]2(C)[C@@H]1CC[C@@]1(C)OC(=O)C[C@H]21 | 26.1 µM (active)
39 | CN[C@@H](C)C(=O)N[C@H]1CN(C(=O)CC(C)C)CC[C@H]2CC[C@@H](C(=O)NC(c3ccccc3)c3ccccc3)N2C1=O | 7.37 µM (active)
40 | CO[C@H]1C[C@@H]2CC[C@@H](C)[C@@](O)(O2)C(=O)C(=O)N2CCCC[C@@H]2C(=O)O[C@H]([C@H](C)C[C@@H]2CC[C@H](OP(C)(C)=O)[C@H](OC)C2)CC(=O)[C@H](C)C=C(C)[C@@H](O)[C@@H](OC)C(=O)[C@H](C)C[C@H](C)C=CC=CC=C1C | 11.7 µM (active)
41 | OC[C@H]1O[C@@H](n2cnc3c2NC=NC[C@@H]3O)C[C@H]1O | 8.27 µM (active)
